# Source: PubChem BioAssay (The Scripps Research Institute Molecular Screening Center)
# TTR transcr act = TTR transcription activation, primary screen; SH-SY5Y TTR promoter Gaussia luciferase, luminescence; 100% = recombinant luciferase protein wells; activation, % at 16.7 µM; 92,000 tested, 1.3% active; AID 1117267;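 active = activation above the mean of all tested compounds plus 3 SD, cut at about 9.5% in these data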;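 also: cells exposed to compounds for one day before reading; 0% = median of all test compound wells on the plate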
# TTR inh HuH7 = HuH7 TTR transcription inhibition, counter-screen; shares compounds with TTR transcr act; HuH7 TTR promoter-Gaussia luciferase reporter, luminescence; inhibition, % at 16.7 µM; 1,100 tested, 4% active; AID 1117279;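 active = average inhibition above the solvent-only control wells' mean plus 3 SD, cut at about 15% in these data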;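 also: 0% = cells with DMSO only and 100% = cells with inhibitor control FD; inhibitors lower well luminescence so higher value means more inhibition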
# TTR act confirm = confirmation of human transthyretin transcription activators | shares compounds with TTR transcr act | SHSY5Y TTR promoter Gaussia luciferase, luminescence; 100% = purified Lucia enzyme wells, no cells | activation, % at 16.7 µM | 1,100 tested, under 10 active | AID 1117280;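 active = mean activation above a set limit taken from the earlier primary screen, cut at about 11% in these data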;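 also: 0% = DMSO-treated cells and 100% = recombinant Lucia luciferase without cells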
# * marks the source's active call; other numbers are inactive results. The sample as a whole holds a higher share of hits than the screen did.
SMILES,TTR transcr act,others
COc1ccc(C(F)(F)F)cc1NC(=O)C(OC(=O)CNC(=O)c1ccccc1)c1ccccc1 (centres undefined),0.8,
CCOC(=O)Cn1c(=O)oc2cc(S(=O)(=O)N3CCc4ccccc43)ccc21,14.5*,TTR inh HuH7=-3.6;TTR act confirm=-0.4
COc1ccc(C(=O)N2CCC2(C)C(=O)NC(C)C)cc1OC (centres undefined),1.8,
COc1cccc(NC(=O)CN(C)C(=O)c2cc(S(=O)(=O)Nc3ccccc3OC)ccc2C)c1,4.4,
COc1ccc(CN2CCN(S(=O)(=O)c3ccccc3)CC2)c(OC)c1OC,16.7*,TTR inh HuH7=-14.2;TTR act confirm=-0.7
COc1ccc(/C=N/NC(=O)c2cccc(OC(F)(F)C(F)F)c2)c(OC)c1OC,0.8,
C[C@@H]1CCCN1c1ccc2c(c1)OCCCN(C1CC1)S2(=O)=O,0.1,
Cc1nnc(SCC(=O)NN2C(=O)NC3(CCCCC3)C2=O)s1,11.2*,TTR inh HuH7=-5.5;TTR act confirm=-0.7
COc1ccc(/C=C/c2nnc(NC(=O)COc3cccc(C)c3)s2)cc1,0.8,
Cc1ccc(S(=O)(=O)Nc2ccc3c(c2)OCCO3)cc1C,6.2,
O=C(c1ccccc1)N1CCN(C(=S)NCCc2ccccc2)CC1,-1.1,
COc1cccc(NC(=O)CN(C)C(=O)c2c(-c3c(F)cccc3Cl)noc2C)c1,1.3,
CCOC(=O)c1[nH]c2ccccc2c1NC(=O)NC(C)C,0.5,
CCOC(=O)N1CCN(C2CCCN(C(=O)c3ccccc3SC)C2)CC1 (centres undefined),1.1,
O=S1(=O)c2ccc(N3CC[C@H](O)C3)cc2O[C@@H]2CCN1C2,1.3,
CCOC(=O)N1CCN(c2cc(=O)n(-c3ccccc3C)c(=O)[nH]2)CC1,-0.7,
O=C(OCC#CCSc1nnc(-c2cccc3ccccc23)o1)c1cccc(F)c1,8.6,
COC[C@H]1CCCN1c1cccc2c1S(=O)(=O)N1CC[C@H](C1)O2,-1.4,
O=C(Oc1cc(=O)oc2ccccc12)c1ccccc1,14.1*,TTR inh HuH7=0.1;TTR act confirm=-0.3
Cc1cc([N+](=O)[O-])nn1CCCC(=O)Nc1cc(Cl)ccc1Cl,14.4*,TTR inh HuH7=-13.0;TTR act confirm=-1.0
COc1ccc(S(=O)(=O)Nc2ccc3c(c2)OCO3)cc1OC,16.7*,TTR inh HuH7=-14.8;TTR act confirm=-0.2
Cc1ccc(Cn2cc(COC(=O)NCC(C)C)nn2)cc1,0.0,
O=C(NCc1ccccc1)c1cc(=O)c2ccccc2o1,26.2*,TTR inh HuH7=-12.6;TTR act confirm=4.3
O=C(NCc1ccc(F)cc1)C1CCCN(S(=O)(=O)c2cccc3nonc23)C1 (centres undefined),2.1,
COc1ccc([N+](=O)[O-])c(OC)c1C(=O)NC(=O)Nc1nc(C)cc(C)n1,5.9,
SMILES,TTR transcr act,others
CN1CCC(N[C@@H](Cc2c[nH]c3ccccc23)C(=O)NCCCc2ccccc2)(C(=O)NCCc2c[nH]c3ccccc23)CC1,5.8,
C[C@@H]1[C@@H](c2ccccc2)OC(O)([C@H](Cc2ccccc2)NC(=O)OC(C)(C)C)CN1C (some centres undefined),1.3,
CCOC(=O)C(C(=O)OCC)N(C#N)c1nc(OC)nc(N(C)C)n1,2.5,
CCC[C@H]1[C@@H](OC(=O)NCc2cccnc2)CC[C@@]23CCCN2C(=O)CCC[C@@H]13,1.5,
Nn1cc(-c2ccccc2)nc1SCC(=O)Nc1ccc2c(c1)OCO2,13.5*,TTR inh HuH7=-22.2;TTR act confirm=0.6
CCOc1ccc(S(=O)(=O)N2CCN(C(=O)Cc3ccc(S(=O)(=O)N4CCOCC4)s3)CC2)cc1,3.5,
COC(=O)C[C@H]1CC[C@@H]2[C@H](COc3ccc(NC(=O)NCc4ccccc4)cc3C(=O)N2C)O1,4.7,
Cc1c(C(=O)Nc2ccc(-c3nnc4n3CCCCC4)cc2)oc2c1ccc1ccccc12,-2.0,
CCOC(=O)c1[nH]c2ccc(F)cc2c1NC(=O)Nc1ccccc1OC,14.9*,TTR inh HuH7=-19.8;TTR act confirm=-0.3
CN(Cc1ccccc1)C(=O)c1[nH]cnc1C(=O)NCC(=O)OC(C)(C)C,10.6*,TTR inh HuH7=-15.7;TTR act confirm=22.1*
Nc1[nH]c(C(=O)c2ccccc2)c(-c2ccccn2)c1C(=O)c1c[nH]c2ccc(Br)cc12,1.4,
CC(C)C(=O)Nc1cccc(-c2nc3ccccc3o2)c1,-0.6,
COC(=O)[C@]1(CC(C)C)N[C@H](c2ccc(-c3ccc(F)cc3)c(OC)c2)[C@@H]2C(=O)N(C)C(=O)[C@@H]21,12.6*,TTR inh HuH7=-10.6;TTR act confirm=0.2
COc1cccc(C(=O)NCCC2=CCCCC2)c1OC,1.0,
CCCc1ccc(C(=O)CCC(=O)O)cc1,-3.3,
Cc1cccc(NC(=O)C(C)Sc2nc3ccccc3c(=O)n2CCCN2CCOCC2)c1 (centres undefined),20.8*,TTR inh HuH7=-10.7;TTR act confirm=1.3
C[C@H]1[C@@H](NC(=O)/C=C/c2ccccc2)CC[C@@]23CCCN2C(=O)CCC[C@@H]13,0.0,
Cc1c2ccccc2nc2ccccc12,-1.7,
C#CCOCCOCCOCCNc1nc(N2CCOCC2)nc(N2CCN(C(=O)[C@H](CCC(=O)O)n3cc(C(N)CO)nn3)CC2)n1 (some centres undefined),2.0,
OCCCNc1ncnc2[nH]ncc12,3.5,
Cc1ccc(CNC(=O)c2ccc(N3CCC4(CC3)CC(c3ccccc3)=NO4)c(NC(=O)c3ccco3)c2)cc1,-1.0,
O=C(NCC(c1ccccc1)c1ccccc1)[C@H](Cc1c[nH]c2ccccc12)NC1(C(=O)NC2CCCCC2)CCN(Cc2ccccc2)CC1,-3.4,
CCC(C)[C@H](NC(=O)OC(C)(C)C)C(=O)N[C@@H](Cc1ccccc1)C(=O)OC (some centres undefined),2.3,
O=C(COC(=O)c1ccc(Br)cc1)NC(=O)NCc1ccccc1,2.5,
CCCCCCCCN1C(=O)[C@@H](CC(=O)NCCCOCCCC)C[C@@]2(C(=O)OC)C1=C[C@H](C(C)C)O[C@@H]2C1CC1,-0.5,
SMILES,TTR transcr act,others
CN1CCN(C(=O)c2ccc(Cl)c(S(=O)(=O)N3CCCCC3)c2)CC1,3.0,
CCOC(=O)/C=C/C(=O)Nc1ccc(S(=O)(=O)Nc2cc(OC)nc(OC)n2)cc1,-0.2,
CCn1c2ccc(CC(=O)O)cc2c2cc(CC(=O)O)ccc21,0.4,
CCOC(=O)Cn1c(=O)sc2ccccc21,17.3*,TTR inh HuH7=-3.9;TTR act confirm=0.1
CC1(C)O[C@H]2CC(=O)OC[C@]23[C@H]2CC[C@@]4(C)[C@H](c5ccoc5)OC(=O)[C@H]5O[C@]54[C@]2(C)[C@@H](O)C[C@@H]13,-2.0,
CC(=O)c1cccc(NC(=O)C2CCN(C(=O)c3cccs3)CC2)c1,-1.5,
O=C(CO/N=C/c1c(Cl)cccc1Cl)NNC(=O)c1ccc(Cl)cc1,10.5*,TTR inh HuH7=-15.8;TTR act confirm=0.2
COc1ccc(Cn2ccc3ccc(-c4ccc5ccn(C(=O)c6ccccc6)c5c4)cc32)cc1,-1.0,
CC(C)C(=O)NC(=S)Nc1ccccc1C(=O)NC1CCCCC1,2.9,
O=C(NC1CCCCN(Cc2ccc(Cl)cc2)C1=O)c1ccc(F)c(F)c1 (centres undefined),7.0,
CC[C@@]1(c2ccc(C)cc2)C(=O)N(C(=O)OC)N1C(=O)OC,2.5,
C[C@H]1[C@@H](NC(=O)C(c2ccccc2)c2ccccc2)CC[C@@]23CCCN2C(=O)CCC[C@@H]13,-0.2,
O=S1(=O)c2ccc(N3CC[C@H](O)C3)cc2O[C@H]2CCN1C2,4.1,
COC(=O)[C@]12C[C@H](CC(=O)N3CCCC3)C(=O)N(Cc3ccccc3)C1=C[C@H](COCc1ccccc1)O[C@@H]2C,-0.2,
O=C(Nc1ccc(F)cc1)OCc1cn(Cc2ccc(F)cc2)nn1,-1.1,
COc1cccc(NC(=S)N(Cc2cccc(Br)c2)CC2CCC(C(=O)O)CC2)c1 (centres undefined),0.6,
